The values that follow come from PubChem BioAssay (NCI).

Among the test systems are NCI-H23 lung; NCI-H226 lung; NCI-H322M lung; HOP-62 NSCLC; NCI-H460 lung; HOP-92 NSCLC; NCI-H522 lung; A549/ATCC NSCLC; 786-0 renal; COLO 205 colon; DU-145 prostate; K-562 leukemia; MALME-3M melanoma; MDA-MB-231 breast; RXF 393 renal; SF-268 CNS; SF-295 CNS; SF-539 CNS; UACC-257 melanoma; M14 melanoma.
Assay in all cases: NCI-60 one-dose screen, 48 h (100 = growth as untreated, 0 = no growth, -100 = all killed)
Holding throughout (settings): 10 µM unless noted

This is part of a sample that, as a whole, favours compounds with a hit. Of some 83,000 tested, about 20% had one in any assay.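 The test compound was applied at a single concentration to cells in 96-well plates for 48 hours, and percent growth was recorded.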 Values without a mark were called inactive. Calls of active or inactive are those of the source. Rule for the calls: active = growth percent below 10; inactive = the rest.

Take `CNC(=O)c1cc(Oc2ccc3nc(NC(=O)Nc4ccc(F)cc4F)sc3c2)ccn1`: the growth with NCI-H23 lung was 47%; in the experiment on NCI-H226 lung it was 52.8%; with NCI-H322M lung it was 62.2%; with HOP-62 NSCLC, 60.7%; in the experiment with NCI-H460 lung it was 63%; in the experiment on HOP-92 NSCLC it was -13.7% (active). Moreover, the growth with NCI-H522 lung is 68.7%; in the experiment with A549/ATCC NSCLC, 44.8%; in the experiment on 786-0 renal, 64%; with COLO 205 colon, 87.1%; with DU-145 prostate it was 65.7%; with K-562 leukemia, 71.5%. The growth in the experiment on MALME-3M melanoma is 46.2%; in the experiment on MDA-MB-231 breast it was 47.7%; in the experiment with RXF 393 renal it was 42.3%; with SF-268 CNS, 76.1%; with SF-295 CNS, 76.7%; in the experiment on SF-539 CNS, 61.7%. Also, the growth is 74.3% in the experiment on UACC-257 melanoma and 69.1% in the experiment with M14 melanoma.
For `COc1ccc(NC(=O)c2sc3nc(C)c(C(=O)c4ccccc4)cc3c2N)cc1`, the growth in the experiment with NCI-H23 lung was 96.1%; with NCI-H226 lung it was 97.2%; with NCI-H322M lung, 64.7%; with HOP-62 NSCLC, 97.7%; in the experiment on NCI-H460 lung it was 61.3%; with HOP-92 NSCLC, 111%. Also, the growth is 80.8% in the experiment with NCI-H522 lung; 52% with A549/ATCC NSCLC; 96.4% in the experiment with 786-0 renal; 108% with COLO 205 colon; 116% with DU-145 prostate; 94.2% in the experiment with K-562 leukemia. Also, the growth in the experiment on MALME-3M melanoma is 102%; with MDA-MB-231 breast, 98.6%; in the experiment on RXF 393 renal, 87.8%; in the experiment on SF-268 CNS, 104%; in the experiment on SF-295 CNS, 103%; in the experiment on SF-539 CNS it was 102%. Besides, the growth is 96.9% with UACC-257 melanoma and 106% with M14 melanoma.
For `O=C1Nc2ccccc2/C1=C/c1cccn1CCCCCCn1c2ccccc2c(=O)c2ccccc21`, the growth in the experiment with NCI-H23 lung is 73.6%; in the experiment on NCI-H226 lung, 72.7%; in the experiment on NCI-H322M lung it was 97.9%; in the experiment on HOP-62 NSCLC, 63.2%; in the experiment on NCI-H460 lung, 90.7%; with HOP-92 NSCLC, 56.4%. Besides, the growth is 66% in the experiment on NCI-H522 lung; 87.9% in the experiment on A549/ATCC NSCLC; 103% in the experiment with 786-0 renal; 50.5% in the experiment with COLO 205 colon; 94% with DU-145 prostate; 66.6% in the experiment with K-562 leukemia. The growth was 90.7% in the experiment with MALME-3M melanoma; 75.4% in the experiment with MDA-MB-231 breast; 99.2% in the experiment with RXF 393 renal; 87% in the experiment on SF-268 CNS; 97.2% in the experiment on SF-295 CNS; 100% with SF-539 CNS. Besides, the growth was 110% with UACC-257 melanoma and 78.2% with M14 melanoma.
Regarding `CCOC(=O)c1cnc2sc(-c3ccc(OC)cc3)nc2c1Cl`, the growth in the experiment with NCI-H23 lung was 82%; in the experiment on NCI-H226 lung it was 99.2%; in the experiment on NCI-H322M lung it was 89.2%; in the experiment with HOP-62 NSCLC it was 112%; in the experiment with NCI-H460 lung, 100%; in the experiment on HOP-92 NSCLC it was 94.7%. In addition, the growth with NCI-H522 lung is 97.8%; in the experiment with A549/ATCC NSCLC it was 106%; with 786-0 renal, 115%; in the experiment with COLO 205 colon, 123%; with DU-145 prostate, 96.3%; in the experiment on K-562 leukemia it was 107%. Moreover, the growth was 76.3% in the experiment on MALME-3M melanoma; 101% with MDA-MB-231 breast; 101% in the experiment with RXF 393 renal; 103% in the experiment with SF-268 CNS; 105% in the experiment with SF-295 CNS; 104% in the experiment with SF-539 CNS. Also, the growth with UACC-257 melanoma is 101%; in the experiment with M14 melanoma, 79.1%.
Regarding `CCCCCCC/C=N/NC(=O)c1ccc(-n2cc(-c3ccccc3)nn2)cc1`, the growth is 87.6% with NCI-H23 lung; 85.2% in the experiment with NCI-H226 lung; 86.3% with NCI-H322M lung; 95.8% in the experiment with HOP-62 NSCLC; 98.4% in the experiment with NCI-H460 lung; 87.1% with HOP-92 NSCLC. The growth is 79.9% in the experiment on NCI-H522 lung; 96% with A549/ATCC NSCLC; 92.2% with 786-0 renal; 110% with COLO 205 colon; 96.1% with DU-145 prostate; 79.7% in the experiment on K-562 leukemia. For the same compound, the growth is 78.1% with MALME-3M melanoma; 74.3% in the experiment on MDA-MB-231 breast; 83.5% with RXF 393 renal; 90.1% in the experiment on SF-268 CNS; 87.8% in the experiment with SF-295 CNS; 96.5% in the experiment with SF-539 CNS. Further, the growth in the experiment on UACC-257 melanoma was 100%; in the experiment with M14 melanoma it was 80.7%.
Consider `COc1cccc(/C=C2\CCc3ccccc3C2=O)c1`, for which the growth with NCI-H23 lung is 83.6%; with NCI-H226 lung, 93.6%; with NCI-H322M lung, 98%; in the experiment on HOP-62 NSCLC, 88.4%; in the experiment with NCI-H460 lung it was 96.6%; with HOP-92 NSCLC, 64.3%. Further, the growth with NCI-H522 lung was 62.9%; in the experiment on A549/ATCC NSCLC it was 85.1%; with 786-0 renal it was 81.4%; in the experiment with COLO 205 colon, 112%; with DU-145 prostate it was 97.8%; in the experiment with K-562 leukemia, 35.1%. Further, the growth in the experiment with MALME-3M melanoma is 80.7%; in the experiment on MDA-MB-231 breast, 89.9%; with RXF 393 renal it was 90.2%; in the experiment on SF-268 CNS it was 90.3%; in the experiment with SF-295 CNS it was 88.9%; with SF-539 CNS it was 91.5%. Also, the growth in the experiment on UACC-257 melanoma is 80.8%; with M14 melanoma, 90%.
Consider `CN(C)C(=O)OCc1ccc2c(Cl)cc(Cl)c(O)c2n1`, for which the growth with NCI-H23 lung is 51.2%; in the experiment on NCI-H226 lung, 68.3%; in the experiment on NCI-H322M lung it was 53.8%; in the experiment on HOP-62 NSCLC it was 27.3%; in the experiment on NCI-H460 lung, 31.3%; in the experiment with HOP-92 NSCLC, 58.8%. Moreover, the growth with NCI-H522 lung was 65.1%; in the experiment with A549/ATCC NSCLC, 25%; in the experiment on 786-0 renal, 48.7%; in the experiment on COLO 205 colon, 104%; with DU-145 prostate, 39.7%; with K-562 leukemia, 20%. The growth is 46% with MALME-3M melanoma; 54.6% in the experiment on MDA-MB-231 breast; 67.6% in the experiment with RXF 393 renal; 25.8% in the experiment on SF-268 CNS; 34.5% in the experiment with SF-295 CNS; 26.1% in the experiment with SF-539 CNS. For the same compound, the growth in the experiment with UACC-257 melanoma is 48.5%; in the experiment on M14 melanoma, 12.6%.
For the compound `C=CN(C(=O)N1CCN(c2cc3c(cc2F)c(=O)c(C(=O)O)cn3C2CC2)CC1)c1nc(-c2ccc(C)cc2)cs1`, the growth is 13.4% in the experiment on NCI-H23 lung; 35.4% in the experiment with NCI-H226 lung; 20.8% in the experiment with NCI-H322M lung; 17.9% with HOP-62 NSCLC; 9.77% (active) in the experiment on NCI-H460 lung; -10.4% (active) with HOP-92 NSCLC. For the same compound, the growth in the experiment with NCI-H522 lung is 5.65% (active); with A549/ATCC NSCLC it was 15.7%; with 786-0 renal it was 22.8%; in the experiment on COLO 205 colon, 16.7%; in the experiment with DU-145 prostate it was 24.7%; in the experiment on K-562 leukemia, 18.5%. In addition, the growth in the experiment on MALME-3M melanoma was 48.2%; with MDA-MB-231 breast it was 21.5%; in the experiment on RXF 393 renal, 6.69% (active); in the experiment with SF-268 CNS, 26.3%; in the experiment with SF-295 CNS, -5.02% (active); with SF-539 CNS it was 20.2%. The figures for the growth in the experiment on UACC-257 melanoma and with M14 melanoma were 54.2% and 31.4%, respectively.
